This is part of a sample that, as a whole, favours compounds with a hit. Of some 83,000 tested, about 20% had one in any assay.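 Plates (96-well) were seeded with cells, treated with compound at one concentration, and incubated for 48 hours before percent growth was determined.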 Active and inactive are the calls of the source. The calls were made as follows: active = growth percent below 10; inactive = the rest.
How the values were obtained:
Experiment in all cases: NCI-60 one-dose screen, 48 h (100 = growth as untreated, 0 = no growth, -100 = all killed)
Conditions in all cases: 10 µM unless noted
SK-MEL-2 melanoma = test system: SK-MEL-2 melanoma
EKVX NSCLC = test system: EKVX NSCLC
SN12C renal = test system: SN12C renal
UO-31 renal = test system: UO-31 renal
TK-10 renal = test system: TK-10 renal
ACHN renal = test system: ACHN renal
CAKI-1 renal = test system: CAKI-1 renal
A498 renal = test system: A498 renal
CCRF-CEM leukemia = test system: CCRF-CEM leukemia
RPMI-8226 leukemia = test system: RPMI-8226 leukemia
OVCAR-8 ovarian = test system: OVCAR-8 ovarian
OVCAR-5 ovarian = test system: OVCAR-5 ovarian
OVCAR-4 ovarian = test system: OVCAR-4 ovarian
SK-OV-3 ovarian = test system: SK-OV-3 ovarian
IGROV1 ovarian = test system: IGROV1 ovarian
OVCAR-3 ovarian = test system: OVCAR-3 ovarian
HS 578T breast = test system: HS 578T breast
NCI/ADR-RES ovarian = test system: NCI/ADR-RES ovarian
SR leukemia = test system: SR leukemia
MOLT-4 leukemia = test system: MOLT-4 leukemia

Measured: growth

COc1ccc(-c2nnc3ccc(N/N=C/c4ccc(C)cc4)nn23)cc1
inactive: SK-MEL-2 melanoma 108% | EKVX NSCLC 68.2% | SN12C renal 76.9% | UO-31 renal 33.5% | TK-10 renal 82.7% | ACHN renal 59% | CAKI-1 renal 54.6% | A498 renal 109% | CCRF-CEM leukemia 91.8% | RPMI-8226 leukemia 94% | OVCAR-8 ovarian 41.4% | OVCAR-5 ovarian 115% | OVCAR-4 ovarian 36.9% | SK-OV-3 ovarian 79.8% | IGROV1 ovarian 100% | OVCAR-3 ovarian 15.6% | HS 578T breast 29.1% | NCI/ADR-RES ovarian 25.8%

NS(=O)(=O)c1ccc(-n2cc(-c3cccc(NC(=O)c4cc(N5CCOCC5)cc(C(F)(F)F)c4)c3)nn2)cc1
active: OVCAR-8 ovarian 5.31%
inactive: SK-MEL-2 melanoma 61.9% | EKVX NSCLC 70.5% | SN12C renal 35.1% | UO-31 renal 80.3% | TK-10 renal 86.3% | ACHN renal 80.4% | CAKI-1 renal 57% | A498 renal 104% | CCRF-CEM leukemia 93.9% | RPMI-8226 leukemia 98.8% | OVCAR-5 ovarian 108% | OVCAR-4 ovarian 48.3% | SK-OV-3 ovarian 31.2% | IGROV1 ovarian 72.9% | OVCAR-3 ovarian 69% | HS 578T breast 47.9% | NCI/ADR-RES ovarian 98.5%

CC1=C(C(=O)c2ccccc2)C(c2cccc3ccccc23)n2c(nc3ccccc32)N1 (stereo not drawn)
inactive: SK-MEL-2 melanoma 106% | EKVX NSCLC 58.4% | SN12C renal 75.3% | UO-31 renal 81.8% | TK-10 renal 83.8% | ACHN renal 88.5% | CAKI-1 renal 55.7% | A498 renal 153% | CCRF-CEM leukemia 55.9% | SR leukemia 43.7% | RPMI-8226 leukemia 83.9% | OVCAR-8 ovarian 38.3% | OVCAR-4 ovarian 75.6% | SK-OV-3 ovarian 57.4% | IGROV1 ovarian 86.5% | OVCAR-3 ovarian 59% | NCI/ADR-RES ovarian 43.3%

O=C(NNc1nc2cc(F)ccc2n2c(CN3CCCCC3)ccc12)c1cnccn1
inactive: HS 578T breast 23.7%
active: SK-MEL-2 melanoma -67.2% | EKVX NSCLC -78.2% | SN12C renal 1.01% | UO-31 renal -72.2% | TK-10 renal -92.7% | ACHN renal -98.3% | CAKI-1 renal -79.5% | A498 renal -87.9% | CCRF-CEM leukemia -16.2% | RPMI-8226 leukemia -2.84% | OVCAR-8 ovarian -84% | OVCAR-5 ovarian -69.5% | OVCAR-4 ovarian -45.5% | SK-OV-3 ovarian -63.7% | IGROV1 ovarian -3.63% | OVCAR-3 ovarian -45.9% | NCI/ADR-RES ovarian -31.5%

COc1ccc(-c2nnc3ccc(N/N=C/c4ccc(O)cc4)nn23)cc1
inactive: SK-MEL-2 melanoma 73.2% | EKVX NSCLC 37.8% | SN12C renal 42.3% | UO-31 renal 30.3% | TK-10 renal 38.9% | ACHN renal 43.5% | CAKI-1 renal 21.5% | A498 renal 91.9% | CCRF-CEM leukemia 14.1% | RPMI-8226 leukemia 13.1% | OVCAR-8 ovarian 45.4% | OVCAR-5 ovarian 88.9% | OVCAR-4 ovarian 47.9% | SK-OV-3 ovarian 104% | IGROV1 ovarian 39.3% | OVCAR-3 ovarian 37.6% | HS 578T breast 46.8% | NCI/ADR-RES ovarian 26%

O=C(NNc1nc2cc(F)ccc2n2c(C(=O)N3CCN(C4CC4)CC3)ccc12)c1ncccn1
inactive: SK-MEL-2 melanoma 57% | EKVX NSCLC 22.8% | SN12C renal 27% | UO-31 renal 14.8% | TK-10 renal 30.2% | ACHN renal 12.2% | CAKI-1 renal 17.7% | A498 renal 75.9% | CCRF-CEM leukemia 13.4% | RPMI-8226 leukemia 25.1% | OVCAR-8 ovarian 22.1% | OVCAR-5 ovarian 38.4% | OVCAR-4 ovarian 29.5% | SK-OV-3 ovarian 22.1% | IGROV1 ovarian 30.4% | OVCAR-3 ovarian 57.7% | HS 578T breast 66.5% | NCI/ADR-RES ovarian 16.6%

COc1cc(OC)cc(C(=O)Nc2cccc(-c3cn(-c4ccc(S(N)(=O)=O)cc4)nn3)c2)c1
inactive: SK-MEL-2 melanoma 92.6% | EKVX NSCLC 78.8% | SN12C renal 70% | UO-31 renal 96.3% | TK-10 renal 94.8% | ACHN renal 88.5% | CAKI-1 renal 60.8% | A498 renal 116% | CCRF-CEM leukemia 105% | RPMI-8226 leukemia 114% | OVCAR-5 ovarian 113% | OVCAR-4 ovarian 72% | SK-OV-3 ovarian 47.5% | IGROV1 ovarian 99.5% | OVCAR-3 ovarian 90.9% | HS 578T breast 70.3% | NCI/ADR-RES ovarian 94.4%

COc1cc(OC)c2c3nc4cc(C)c(C)cc4nc3n(CCN(C)C)c2c1
inactive: SK-MEL-2 melanoma 101% | EKVX NSCLC 89.9% | TK-10 renal 147% | ACHN renal 47.3% | CAKI-1 renal 50.5% | A498 renal 105% | MOLT-4 leukemia 10.4% | OVCAR-5 ovarian 73.1% | OVCAR-4 ovarian 63.3% | SK-OV-3 ovarian 103% | IGROV1 ovarian 55.5% | OVCAR-3 ovarian 97.7% | HS 578T breast 84.2%
active: SN12C renal -48.8% | UO-31 renal -68.6% | SR leukemia 0.994% | OVCAR-8 ovarian -0.293% | NCI/ADR-RES ovarian 3.26%

COc1cc(NC(=O)c2cccc(C3CCc4c(cc(OC)c(OC)c4OC)O3)c2)cc(OC)c1OC (stereo not drawn)
active: SK-MEL-2 melanoma -1.8% | UO-31 renal 3.46% | OVCAR-8 ovarian 5.15% | OVCAR-3 ovarian 7.51% | HS 578T breast -8.84%
inactive: EKVX NSCLC 35.3% | SN12C renal 13.2% | TK-10 renal 56.6% | ACHN renal 17.3% | CAKI-1 renal 14.8% | A498 renal 112% | CCRF-CEM leukemia 18.1% | RPMI-8226 leukemia 16.2% | OVCAR-5 ovarian 51.4% | SK-OV-3 ovarian 32.4% | IGROV1 ovarian 13.8% | NCI/ADR-RES ovarian 16.9%

COc1ccc(NC(=O)Cn2c(/C=C/c3cccc([N+](=O)[O-])c3)nc3ccccc3c2=O)cc1
inactive: SK-MEL-2 melanoma 106% | EKVX NSCLC 87.8% | SN12C renal 76.1% | UO-31 renal 22.9% | TK-10 renal 72.7% | ACHN renal 20.3% | CAKI-1 renal 49.9% | A498 renal 92.8% | CCRF-CEM leukemia 92.3% | RPMI-8226 leukemia 124% | OVCAR-5 ovarian 118% | OVCAR-4 ovarian 44.7% | SK-OV-3 ovarian 42% | IGROV1 ovarian 104% | OVCAR-3 ovarian 50.7% | HS 578T breast 66.8% | NCI/ADR-RES ovarian 70.8%

O=C(O)c1cccc(-c2ccc(/C=N/NC(=O)c3[nH]c4ccc(Br)cc4c3-c3ccccc3)o2)c1
active: CCRF-CEM leukemia 9.68%
inactive: SK-MEL-2 melanoma 61.4% | EKVX NSCLC 86.3% | SN12C renal 81.5% | UO-31 renal 81% | TK-10 renal 117% | ACHN renal 89.9% | A498 renal 95.3% | MOLT-4 leukemia 63.6% | SR leukemia 21.1% | RPMI-8226 leukemia 96.5% | OVCAR-8 ovarian 66.4% | OVCAR-5 ovarian 107% | OVCAR-4 ovarian 73% | SK-OV-3 ovarian 110% | IGROV1 ovarian 85% | OVCAR-3 ovarian 17.1% | NCI/ADR-RES ovarian 73.7%

COc1ccc(NC(=O)Cn2c3c(sc2=O)[C@H]2[C@@H](O)[C@@H](O)[C@H](O)[C@@H]2CS3)cc1
inactive: SK-MEL-2 melanoma 101% | EKVX NSCLC 97.4% | SN12C renal 98.8% | UO-31 renal 90.2% | TK-10 renal 112% | ACHN renal 96.6% | CAKI-1 renal 97.2% | A498 renal 111% | MOLT-4 leukemia 108% | SR leukemia 99.1% | OVCAR-8 ovarian 103% | OVCAR-5 ovarian 105% | OVCAR-4 ovarian 106% | SK-OV-3 ovarian 107% | IGROV1 ovarian 104% | OVCAR-3 ovarian 109% | HS 578T breast 107% | NCI/ADR-RES ovarian 107%

COc1ccc(C(=O)/C=C/c2cccc(Cl)c2)cc1S(N)(=O)=O
active: EKVX NSCLC -73.5% | SN12C renal -25.3% | UO-31 renal -67.6% | TK-10 renal -86.1% | ACHN renal -89.3% | CAKI-1 renal -9.94% | CCRF-CEM leukemia 6.96% | RPMI-8226 leukemia -5.22% | OVCAR-8 ovarian -70.3% | OVCAR-5 ovarian -17.8% | IGROV1 ovarian 6.51% | OVCAR-3 ovarian -58.8%
inactive: SK-MEL-2 melanoma 80.9% | A498 renal 111% | OVCAR-4 ovarian 46.4% | SK-OV-3 ovarian 49.8% | HS 578T breast 95.4% | NCI/ADR-RES ovarian 14.3%

COc1ccc(C(=O)/C=C/c2cccnc2)cc1S(N)(=O)=O
inactive: SK-MEL-2 melanoma 104% | EKVX NSCLC 63.3% | SN12C renal 37.7% | UO-31 renal 28% | TK-10 renal 66.8% | ACHN renal 50.7% | CAKI-1 renal 52.6% | A498 renal 103% | OVCAR-8 ovarian 17.6% | OVCAR-4 ovarian 91.7% | SK-OV-3 ovarian 88.1% | IGROV1 ovarian 59.5% | OVCAR-3 ovarian 17% | HS 578T breast 89.9% | NCI/ADR-RES ovarian 69.1%
active: CCRF-CEM leukemia 5.54% | RPMI-8226 leukemia -7.06%

CN(C)CCn1c2ccccc2c2nc3cc(C(F)(F)F)ccc3nc21
inactive: SK-MEL-2 melanoma 56.4% | EKVX NSCLC 64.3% | SN12C renal 21.7% | UO-31 renal 11.9% | TK-10 renal 108% | ACHN renal 13.5% | CAKI-1 renal 11% | A498 renal 75.8% | MOLT-4 leukemia 23.8% | OVCAR-8 ovarian 35.7% | OVCAR-5 ovarian 38.8% | OVCAR-4 ovarian 54.3% | SK-OV-3 ovarian 41.5% | IGROV1 ovarian 22.4% | OVCAR-3 ovarian 69.2% | HS 578T breast 65.8% | NCI/ADR-RES ovarian 30.2%

CN1CCN(c2ccc3c(c2)nc(NNC(=O)c2cnccn2)c2cccn23)CC1
active: SK-MEL-2 melanoma -69% | EKVX NSCLC -46.8% | SN12C renal 0.109% | UO-31 renal -77.9% | TK-10 renal -74.5% | ACHN renal -85.8% | CAKI-1 renal -74% | A498 renal -84.7% | RPMI-8226 leukemia 5.23% | OVCAR-5 ovarian -25% | OVCAR-4 ovarian -37.6% | SK-OV-3 ovarian -51.3% | OVCAR-3 ovarian -19.7% | NCI/ADR-RES ovarian -10%
inactive: CCRF-CEM leukemia 13.8% | IGROV1 ovarian 12.4% | HS 578T breast 34.1%

C[C@H]1CN(C(=O)c2ccc3c(NNC(=O)c4ccncn4)nc4cc(F)c(F)cc4n23)CCN1
active: ACHN renal 8.98% | NCI/ADR-RES ovarian 3.96%
inactive: SK-MEL-2 melanoma 53.4% | EKVX NSCLC 15.7% | SN12C renal 24.1% | UO-31 renal 13.6% | TK-10 renal 36.8% | CAKI-1 renal 15.2% | A498 renal 50.3% | CCRF-CEM leukemia 10.9% | RPMI-8226 leukemia 23.6% | OVCAR-8 ovarian 17.2% | OVCAR-5 ovarian 50.4% | SK-OV-3 ovarian 43.7% | IGROV1 ovarian 33% | OVCAR-3 ovarian 58.2% | HS 578T breast 59.6%

Reference: PubChem BioAssay (NCI)
